Results on 13 molecules are retold here after PubChem BioAssay.

Activity calls are given as the source filed them.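 The calls were made as follows, unless noted: active = inhibition above 20% together with a positive visual image hit; inconclusive = visual image hit but inhibition not above 20%; inactive = no visual image hit.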

A short description of test [1]: inhibitors of TNFa-induced NFkB p65 translocation, primary screen, imaging, HUVEC, MLSMR starter and 10KST1 sets (AID 438).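 Also: compound added about 3h40 before a 20 min TNFalpha stimulation.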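 As to inhibition: signal is the nuclear over cytoplasmic p65 intensity ratio per well.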 Conditions: HUVEC TNFa-induced p65 nuclear translocation; cell count: measured here: nuclei count (cytotoxicity indicator), at 2.08 µM; inhibition: at 2 µM, stronger effect = higher value, 0% TNFa-plus-vehicle, 100% no-TNFa wells.
Test [2] is described as follows: inhibitors of mutant huntingtin aggregation, primary screen, imaging, exon1htt(103Q)mCFP cells, high-content imaging (AID 483;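 active = visual image review flags a hit and inhibition of aggregation exceeds 20%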;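 also: compound exposure lasted 3 days before fixation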;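 as to nuclei count: percent of the per-plate median nuclei count of sample wells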). To be noted: exon1htt(103Q)mCFP cell line, aggregate imaging, at 2 µM; inhibition of aggregation: stronger effect = higher value; nuclei count: measured here: cell count, toxicity.
A short description of test [3]: inhibitors of E-selectin induction by TNFa, primary screen, imaging, HUVEC, immunofluorescence, MLSMR starter and 10KST1 sets (AID 487;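 active = visually confirmed hit in the image check and inhibition above 20%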;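 as to inhibition: signal is fraction of cell area covered by stained E-selectin grains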;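 as to nuclei count: 100% = median nuclei count of all wells on the same plate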). To be noted: HUVEC TNFalpha-induced E-selectin immunofluorescence imaging, at 2 µM; inhibition: stronger effect = higher value; nuclei count: measured here: cell number, toxicity.
The target in test [4] is Voltage-gated potassium channel subunit beta-2 (Rattus norvegicus) (UniProt P62483). Briefly: KvBeta enzyme negative modulators, primary screen, biochemical, NADPH fluorescence (AID 622;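 active = fluorescence slope higher than the sample average by over 3 SD, cut at about -0.22 in these data, passing the limit was not always enough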;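 also: slope of raw intensity against log time taken from 70 to 1610 s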). To be noted: recombinant KvBeta, 4-cyanobenzaldehyde reduction, at 10 µM, stronger effect = higher value.
Voltage-gated potassium channel subunit beta-2 (Rattus norvegicus), sequence (P62483 whole entry, looked up): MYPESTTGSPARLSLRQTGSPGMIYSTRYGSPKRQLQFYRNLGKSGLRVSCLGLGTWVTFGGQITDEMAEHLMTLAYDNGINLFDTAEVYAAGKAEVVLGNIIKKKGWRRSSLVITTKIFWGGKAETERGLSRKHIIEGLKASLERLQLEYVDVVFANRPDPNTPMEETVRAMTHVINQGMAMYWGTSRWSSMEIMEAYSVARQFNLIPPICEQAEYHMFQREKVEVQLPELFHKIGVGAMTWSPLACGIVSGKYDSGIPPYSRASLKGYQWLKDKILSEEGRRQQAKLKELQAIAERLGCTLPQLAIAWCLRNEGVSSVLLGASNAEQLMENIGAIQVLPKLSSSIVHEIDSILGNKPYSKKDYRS
For test [5] the target is unchanged. In words: KvBeta positive modulators, primary screen, biochemical, NADPH fluorescence (AID 623;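 active = NADPH fluorescence slope more negative than the mean of all samples by about 3 SD, 99.7% confidence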;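 also: fluorescence intensity change per second fitted from 20 to 320 s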). To be noted: Recombinant KvBeta, NADPH fluorescence decrease slope, 10 min; at 10 µM; stronger effect = lower value.
The target of test [6] is Alpha-2C adrenergic receptor (Homo sapiens) (UniProt P18825). Briefly: modulators of alpha2C/GIRK thallium flux, primary screen, cell-based, HEK293 alpha2C/GIRK1/2 (AID 624;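 active = fluorescence slope after compound addition differing from the mean of all screened samples at 99.7% confidence, in either direction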;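 also: slope of fluorescence ratio to pre-addition baseline per second over 15 to 24 s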). To be noted: thallium flux BTC fluorescence, at 10 µM, actives lie on both sides.
Alpha-2C adrenergic receptor (Homo sapiens), sequence (P18825 whole entry, looked up): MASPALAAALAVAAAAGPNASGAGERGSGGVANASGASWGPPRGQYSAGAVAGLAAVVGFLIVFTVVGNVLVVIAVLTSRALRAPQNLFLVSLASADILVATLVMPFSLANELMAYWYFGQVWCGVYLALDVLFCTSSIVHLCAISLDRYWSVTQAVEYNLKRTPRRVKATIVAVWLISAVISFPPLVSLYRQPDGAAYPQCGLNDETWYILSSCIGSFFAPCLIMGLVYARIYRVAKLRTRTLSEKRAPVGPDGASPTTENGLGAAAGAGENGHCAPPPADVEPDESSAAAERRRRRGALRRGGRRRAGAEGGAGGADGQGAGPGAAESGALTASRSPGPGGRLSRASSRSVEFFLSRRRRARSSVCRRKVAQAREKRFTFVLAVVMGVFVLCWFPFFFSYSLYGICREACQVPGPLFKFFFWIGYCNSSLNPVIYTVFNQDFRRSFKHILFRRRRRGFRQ
Test [7] in a line: inhibitors of Sendai virus-induced IRF3 signaling, primary screen, TLR/RLR signaling modifier project, cell-based, Sendai virus stimulus, luciferase, 10K MLSCN set (AID 602276;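 active = inhibition at or above 50% at 10 µM; inactive = inhibition below 50%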;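 also: firefly luciferase from ISG56 promoter only with Renilla not read in this screen; 0% = Sendai virus plus DMSO and 100% = medium plus DMSO without virus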). Conditions: HEK293 RL24 IRF3 luciferase reporter, at 10 µM, stronger effect = higher value.
The nature of test [8]: inhibitors of poly I:C-induced TLR3 signaling, primary screen, cell-based, poly I:C stimulus, luciferase, 10K MLSCN set (AID 602277;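 active = inhibition of the reporter signal at or above 50%; inactive = inhibition below 50%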). To be noted: HEK293-TLR3 RL24 IRF3 luciferase reporter, at 10 µM, stronger effect = higher value.

`CCOc1cccc2cc(C(=O)N3CCN(C/C=C/c4ccccc4)CC3)c(=O)oc12`: the cell count in test [1] is 596. Also, the inhibition is -3.6% (inactive) in test [1], -80.4% (inactive) in test [3], 1.41% (inactive) in test [7] and -10.8% (inactive) in test [8]. The inhibition of aggregation in test [2] is -2.4% (inactive). For the same molecule, the figures for the nuclei count in test [2] and in test [3] were 103% and 133%, respectively. In test [4], the fluorescence slope was -0.236 (inactive). Further, the NADPH fluorescence slope in test [5] was -4e-05 (inactive). Further, in test [6], the slope was 0.00413 (inactive).

`Cc1c(C(=O)NC2CC2)oc2ccc(S(=O)(=O)N3CCCCCC3)cc12`: the cell count in test [1] was 635. Besides, the inhibition in test [1] was 3.4% (inactive); in test [3], -102% (inactive); in test [7], -22.3% (inactive); in test [8], -28.3% (inactive). Also, the inhibition of aggregation in test [2] was -2.5% (inactive). Besides, the nuclei count in test [2] stood at 92.4%; in test [3] it was 116%. For the same molecule, the fluorescence slope in test [4] was -0.508 (inactive). Also, in test [5], the NADPH fluorescence slope was 4.1e-05 (inactive). The slope in test [6] is 0.00537 (inactive).

With `COc1ccc(-c2cc(C(F)(F)F)n3nc(C(=O)N4CCOCC4)nc3n2)cc1`, the cell count in test [1] came out at 620. Besides, the inhibition was 11.1% (inactive) in test [1], 41.9% (inactive) in test [3], 10.8% (inactive) in test [7] and 15.3% (inactive) in test [8]. Moreover, the inhibition of aggregation in test [2] was -19.6% (inactive). Moreover, the values for the nuclei count in test [2] and in test [3] were 103% and 102%, respectively. Further, in test [4], the fluorescence slope was -0.172 (inactive). The NADPH fluorescence slope in test [5] was -5.6e-05 (inactive). Moreover, the slope in test [6] was 0.00494 (inactive).

Consider `CCCC(=O)Nc1ccccc1-c1nnn(CC(=O)Nc2ccc(OCC)cc2)n1`, for which the cell count in test [1] came out at 369. Moreover, the inhibition was 3% (inactive) in test [1], -7.5% (inactive) in test [3], 12.2% (inactive) in test [7] and 9.95% (inactive) in test [8]. In addition, in test [2], the inhibition of aggregation was -6.8% (inactive). The nuclei count was found to be 97.4% in test [2] and 94.3% in test [3]. For the same molecule, the fluorescence slope in test [4] was -0.444 (inactive). In test [5], the NADPH fluorescence slope was -0.000123 (inactive). Besides, in test [6], the slope was 0.00619 (inactive).

With `COc1ccc(N2CCN(CCCNC(=O)C3CCCN(S(=O)(=O)c4cnc[nH]4)C3)CC2)cc1` (stereo not drawn), the cell count in test [1] is 604. The inhibition in test [1] was 33.9% (active); in test [3] it was -87.7% (inactive); in test [7], -10.4% (inactive); in test [8], 17.4% (inactive). Besides, the inhibition of aggregation in test [2] was -29.9% (inactive). In addition, the nuclei count in test [2] stood at 89.3%; in test [3] it was 122%. Moreover, the fluorescence slope in test [4] was -0.537 (inactive). Moreover, in test [5], the NADPH fluorescence slope is -5.9e-06 (inactive). Besides, the slope in test [6] was 0.0058 (inactive).

For `CCCn1nc(NC(=O)c2cccs2)c2cc3cc(OC)ccc3nc21`, in test [1], the cell count was determined as 630. Also, the inhibition was -6.8% (inactive) in test [1], -20.4% (inactive) in test [3], -4.8% (inactive) in test [7] and -37.7% (inactive) in test [8]. For the same molecule, the inhibition of aggregation in test [2] was -8% (inactive). Besides, the nuclei count in test [2] was determined as 104%; in test [3], 112%. Moreover, the fluorescence slope in test [4] was -0.119 (inactive). Also, in test [5], the NADPH fluorescence slope was 2.2e-05 (inactive). Also, in test [6], the slope was 0.00675 (inactive).

Regarding `Cc1cc(=O)n(C)c(=O)n1CCCCCN1CCCC1`, the cell count in test [1] stood at 655. In addition, the inhibition in test [1] was 2.2% (inactive); in test [3], -52% (inactive); in test [7] it was 19.1% (inactive); in test [8] it was 25.3% (inactive). In addition, in test [2], the inhibition of aggregation was -3.3% (inactive). Moreover, the nuclei count in test [2] came out at 106%; in test [3], 102%. Also, the fluorescence slope in test [4] is -0.51 (inactive). For the same molecule, in test [5], the NADPH fluorescence slope was -1.1e-05 (inactive). In test [6], the slope is 0.00473 (inactive).

Regarding `Cc1nc2ccc(S(=O)(=O)NC(C(=O)N3CCCC3)C(C)C)cc2s1` (stereo not drawn), the cell count in test [1] worked out at 677. Further, the inhibition was 1.8% (inactive) in test [1], -33% (inactive) in test [3], 12.9% (inactive) in test [7] and 13.8% (inactive) in test [8]. Also, the inhibition of aggregation in test [2] is -21.4% (inactive). Also, the nuclei count in test [2] stood at 111%; in test [3] it was 110%. In addition, in test [4], the fluorescence slope is -0.613 (inactive). Moreover, the NADPH fluorescence slope in test [5] was 1.2e-05 (inactive). The slope in test [6] is 0.00717 (inactive).

As to `c1ccc2c(c1)CC(N1CCCCC1)c1ccccc1N2` (stereo not drawn), the cell count in test [1] is 631. The inhibition was -6.3% (inactive) in test [1], -26.5% (inactive) in test [3], 10.1% (inactive) in test [7] and 24.1% (inactive) in test [8]. In addition, the inhibition of aggregation in test [2] is 10.2% (inactive). Besides, the nuclei count in test [2] came to 107%; in test [3] it was 83.5%. The fluorescence slope in test [4] was -0.41 (inactive). Besides, the NADPH fluorescence slope in test [5] was -0.000142 (inactive). Besides, in test [6], the slope was 0.00466 (inactive).

For the molecule `Cc1cccc(N2C(=O)CC(N(C(=O)c3ccco3)c3cccc(C)c3)C2=O)c1` (stereo not drawn), in test [1], the cell count was 641. Also, the inhibition in test [1] is -9.3% (inactive); in test [3] it was -156% (inactive); in test [7] it was 13.6% (inactive); in test [8], 19% (inactive). For the same molecule, the inhibition of aggregation in test [2] is -5.2% (inactive). The nuclei count in test [2] stood at 99%; in test [3] it was 102%. Besides, in test [4], the fluorescence slope is -0.504 (inactive). For the same molecule, the NADPH fluorescence slope in test [5] was -5.1e-05 (inactive). The slope in test [6] was 0.00488 (inactive).

Turning to `Cc1ccc(NC(=O)c2ccco2)c(NC(=O)c2cccs2)c1`, the cell count in test [1] was determined as 684. Moreover, the inhibition in test [1] is 4.8% (inactive); in test [3], -119% (inactive); in test [7] it was 14.6% (inactive); in test [8], 16.5% (inactive). Besides, the inhibition of aggregation in test [2] was 9.4% (inactive). In addition, the nuclei count was found to be 103% in test [2] and 111% in test [3]. In addition, the fluorescence slope in test [4] is -0.375 (inactive). The NADPH fluorescence slope in test [5] is 2e-06 (inactive). For the same molecule, in test [6], the slope is 0.00493 (inactive).

Regarding `O=C(CCn1c(=O)oc2ccccc21)N1CCN(c2ccccc2Cl)CC1`, the cell count in test [1] amounted to 570. Also, the inhibition was 3.9% (inactive) in test [1], 26.9% (inactive) in test [3], 49.8% (inactive) in test [7] and 19.6% (inactive) in test [8]. Besides, the inhibition of aggregation in test [2] is -52.3% (inactive). Moreover, the nuclei count in test [2] stood at 22.3%; in test [3] it was 81.9%. Besides, the fluorescence slope in test [4] was -0.379 (inactive). Further, the NADPH fluorescence slope in test [5] was -2e-05 (inactive). Moreover, in test [6], the slope was 0.0037 (inactive).

As for `Cc1c(C(=O)NCc2ccccc2)oc2c1C(=O)CCC2`, the cell count in test [1] was found to be 530. The inhibition in test [1] is -18.8% (inactive); in test [3], -70% (inactive); in test [7], -4.65% (inactive); in test [8], -7.05% (inactive). Besides, the inhibition of aggregation in test [2] was -28.3% (inactive). For the same molecule, the nuclei count in test [2] was 101%; in test [3] it was 121%. In addition, in test [4], the fluorescence slope was -0.372 (inactive). In test [5], the NADPH fluorescence slope was -6.4e-05 (inactive). Besides, the slope in test [6] is 0.00395 (inactive).
